VP16 counter – inhibits Gal4-VP16 luciferase reporter, ROR gamma counter-screen; Drosophila S2 Gal4-VP16 UAS-luciferase, luminescence, 20 h; Potency, µM (top dose mostly 53.6 µM), for the others: at the top dose activity, negative = inhibition, most hits filed as inhibitors; 3.5% of 310,000 active;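 further: Gal4-VP16 expression switched on by copper sulfate through the metallothionein promoter; nearly all actives have a fitted effect of over 50% in size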
Tau fibril ThT – tau fibrillization inhibition (ThT binding); 2.1% of 270,000 active; Potency, µM (series often up to 57.4 µM), without a hit: at the highest dose activity, negative = inhibition, usual class: inhibitors; P10636; recombinant tau K18 P301L, heparin-induced fibrillization, ThT fluorescence; further: nearly all actives have a fitted effect of over 55% in size
Target sequence (P10636 561-689 P618L limits assumed): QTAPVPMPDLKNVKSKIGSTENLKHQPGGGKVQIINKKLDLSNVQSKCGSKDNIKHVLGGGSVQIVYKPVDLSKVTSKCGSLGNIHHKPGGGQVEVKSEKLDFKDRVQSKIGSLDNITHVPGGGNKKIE
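Tau K18 P301L fragment (15 uM unlabeled plus 0.24 uM Alexa 594-labeled) in 100 mM sodium acetate pH 7 with compound, fibrillization induced by 20 uM heparin for 6 hr at 37 C. Thioflavin T (30 uM) added, fluorescence read after 1 hr (ex 450, em 510 nm).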
Tau fluor counter – counter-screen for tau fibril formation inhibitors | tau K18 P301L Alexa594 fluorescence, heparin fibrillization | Potency, µM (doses to about 57.7 µM), without a hit: top-dose activity change, negative = decrease | 0.93% of 280,000 active | AID 1463; further: nearly all actives have a fitted effect of over 55% in size
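Human tau K18 P301L (15 uM unlabeled, 0.24 uM Alexa 594-labeled) in 100 mM sodium acetate pH 7 with 20 uM heparin, 6 hr at 37 C. ThT 30 uM added, 1 hr ambient; Alexa 594 FP and total fluorescence read at 555/632 nm.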
Tau FP inhib – tau fibrillization inhibition (FP). P10636. K18 P301L tau heparin fibrillization, Alexa594 FP, 6 h. Potency, µM (series often up to 57.7 µM), for the others: at the top dose activity, negative = inhibition, actives largely listed as inhibitors. 0.39% of 280,000 active. AID 1468; further: nearly all actives have a fitted effect of over 55% in size
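K18 P301L tau (15 uM unlabeled/0.24 uM Alexa 594-labeled, final) + compound + heparin 20 uM final; 100 mM NaOAc pH 7; 6 hr 37 C; ThT 30 uM final added, 1 hr RT; FP ex 555/em 632 nm.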
RORg inh – ROR gamma (mouse) transcription inhibition; P51450; Drosophila S2 Gal4-RORgamma UAS-luciferase reporter, 20 h; Potency, µM (titrated, usually from 53.6 µM), for the others: at the top dose activity change, negative = inhibition, most hits filed as inhibitors; 5.4% of 310,000 active; AID 2551; further: nearly all actives have a fitted effect of over 60% in size
Target sequence (P51450 whole entry, looked up, the tested form may be a part): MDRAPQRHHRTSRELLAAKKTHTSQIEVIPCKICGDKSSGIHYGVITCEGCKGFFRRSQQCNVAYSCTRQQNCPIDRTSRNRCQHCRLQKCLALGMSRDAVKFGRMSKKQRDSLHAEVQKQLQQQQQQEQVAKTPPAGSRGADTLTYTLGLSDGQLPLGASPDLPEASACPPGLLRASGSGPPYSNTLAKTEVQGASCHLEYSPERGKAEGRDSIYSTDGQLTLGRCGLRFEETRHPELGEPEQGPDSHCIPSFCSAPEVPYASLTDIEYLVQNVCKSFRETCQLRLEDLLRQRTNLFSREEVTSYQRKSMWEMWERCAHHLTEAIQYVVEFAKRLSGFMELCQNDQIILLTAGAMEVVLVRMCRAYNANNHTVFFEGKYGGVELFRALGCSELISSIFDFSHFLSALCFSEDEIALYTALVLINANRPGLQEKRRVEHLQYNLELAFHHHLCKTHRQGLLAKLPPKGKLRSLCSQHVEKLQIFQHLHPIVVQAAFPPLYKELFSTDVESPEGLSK
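Read-out: Photinus luciferase luminescence; inhibitors lower reporter signal. Insect Schneider cells with Gal4-ROR gamma fusion under metallothionein promoter, UAS reporter; 700 uM final copper sulfate induction, 20 hr, ambient temperature.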
The depositor's hits bear a star; ? = inconclusive; nt = no result given; [ ] = dose if it differs, or a comment. Rows were chosen to be rich in hits. Some 7.3% of all compounds tested hit in one or more screens of this group. The call rests on the fitted dose curve; in most records, active means well fitted curve in the direction sought with a large enough effect; inconclusive means small, poorly fitted or top-dose-only effect, or another doubt; inactive means no such curve, though single readings can be large; an effect the other way counts as inactive or inconclusive. On the % scale 0 is the no-effect control and ±100 the full control effect; potency means the concentration at half of the fitted maximal effect.

SMILES | VP16 counter | Tau fibril ThT | Tau fluor counter | Tau FP inhib | RORg inh
Cc1ccsc1/C=C1\Oc2cc(OCC(=O)c3ccccc3)ccc2C1=O | ? | ? | -22% | -4% | 16µM*
CC(=O)c1sc(Nc2nc3cc4c(cc3s2)OCO4)nc1C | -13% | 3.2µM* | ? | 0% | 5µM*
Cc1ccc(N=c2c([N+](=O)[O-])nn(-c3ccc(Cl)cc3)n2O)cc1C | -16% | 13µM* | ? | -3% | 17%
Cc1sc2nc(CSc3ncn[nH]3)[nH]c(=O)c2c1C | 1% | -10% | -12% | -3% | 0%
Cc1ccc([N+](=O)[O-])cc1NC(=O)c1cccs1 | 6% | 5% | 1% | 2% | -22%
O=C(CNC(=O)c1ccc(Br)cc1)c1ccccc1 | -29% | nt | nt | nt | 13µM*
Cc1ccc2oc3c(c(=O)c2c1)C(c1ccc(OCC(N)=O)cc1)N(Cc1ccc2c(c1)OCO2)C3=O (configuration not stated) | nt | ? | -11% | -1% | nt
C/C(CC(=O)NC1CCCCC1)=N\NC(=O)c1ccccc1C | -4% | nt | nt | nt | -1%
COc1ccc(Nc2nc(Nc3ccc(OC)cc3OC)nc(N3CCN(C)CC3)n2)c(OC)c1 | -24% | ? | 10µM*[quencher] | ? | -37%
COc1ccc(C(c2c[nH]c3ccccc23)c2c[nH]c3ccccc23)cc1O | 14% | ? | 14µM*[quencher] | ? | 41%
CNc1ccc(Br)cc(C(=O)/C=C/c2cccc(Cl)c2Cl)c1=O | -2% | 7.1µM* | ? | ? | 0%
Oc1ccc(-c2nnc(SCC3CCCCC3)o2)cc1 | 8.9µM* | -9% | -27% | -13% | 3.2µM*
CC(C)(C)c1ccc(C(=O)NCCOc2ccccc2F)cc1 | 6.3µM* | nt | nt | nt | 7.1µM*
Cc1c(CCC(=O)O)c(=O)oc2cc(OCc3cccc(F)c3)ccc12 | 1% | nt | nt | nt | 17%
CO/N=C/c1ccc(N2CCN(C(=O)c3cccc(C(F)(F)F)c3)CC2)c([N+](=O)[O-])c1 | ? | ? | -22% | ? | ?
CCNc1nc2c(c(=O)n(C)c(=O)n2C)n1Cc1ccc(F)cc1 | nt | 2% | 5% | 10% | nt
O=C(CNc1ccc(Br)cc1)c1ccc(O)cc1 | ? | ? | ? | 7% | -2%
COc1ccc(C(=O)CC(=O)C(=O)Nc2ccc([N+](=O)[O-])cc2C)cc1 | 11µM* | nt | nt | nt | 5.6µM*
COc1ccc(Nc2c([N+](=O)[O-])ccc3c2=NC2(CCCCC2)N=3)cc1 | -16% | 16µM* | ? | ? | -36%
Cc1ccc(C)c(C(=O)Nc2cc(C)nn2-c2nc(C)cc(C)n2)c1 | ? | -11% | -6% | -4% | 0.5µM*
CCn1c(-c2nn(-c3ccccc3)ccc2=O)n[nH]c1=S | -14%[10 µM] | 3% | 1% | 1% | -22%
CCCSCCCNC(=O)c1ccc(C)c(NC(=O)C2=C(C)OCCS2)c1 | -9% | nt | nt | nt | -13%
COc1ccccc1NC(=O)Cn1c(=O)n(-c2cccc(Cl)c2)c(=O)c2c1c1cc(C)ccc1n2C | nt | 0% | -9% | -9% | nt
COCc1[nH]nc2c1C(c1c(F)cccc1Cl)C(C#N)=C(N)O2 (configuration not stated) | 18µM* | 1% | -6% | -10% | ?
Cc1cccc(NC(=S)NNC(=O)CCn2nc(C)c([N+](=O)[O-])c2C)c1 | 0% | 0% | -8% | ? | 1.8µM*
SMILES | VP16 counter | Tau fibril ThT | Tau fluor counter | Tau FP inhib | RORg inh
CCOc1ccc(-c2nonc2NC(=O)c2oc3cc(C)ccc3c2C)cc1 | nt | 0% | -26% | -14% | nt
NCCSSCCN | 14% | 14µM* | -19% | ? | 7%
COC(=O)c1cc(C(=O)N2CCc3ccccc32)cc([N+](=O)[O-])c1 | -3% | nt | nt | nt | -10%
O=C1N/C(=C/c2ccc(N3CCCC3)cc2)C(=O)N1c1ccccc1 | -13% | ? | ? | 2% | 3%
O=C(O)CC1S/C(=N/N=C/C=C/c2ccccc2[N+](=O)[O-])NC1=O (configuration not stated) | 0% | -15% | -6% | 4% | 4%
CCOc1ccc2c(c1)[nH]c(=S)n2C | ? | -19% | -12% | -9% | 8.9µM*
CN(CC(=O)NC(=O)NCc1ccco1)Cc1nc2ccccc2c(=O)[nH]1 | 3.5µM* | -13% | 3% | -11% | 1µM*
O=C1[C@H]2[C@H]3[C@H](O)[C@H](O)C/C(=N/OCc4ccccc4)[C@H]3CC[C@@H]2C(=O)N1Cc1ccc2c(c1)OCO2 | -4%[10 µM] | -8%[11.5 µM] | -11%[11.6 µM] | -1%[11.6 µM] | 22%[10 µM]
Nc1c(Cl)cc2c(c1Oc1ccccc1)C(=O)c1ccccc1C2=O | -3% | ? | 14µM*[quencher] | 7% | -33%
O=C(CCn1cnc2onc(-c3ccc(F)cc3)c2c1=O)Nc1cccc(C(F)(F)F)c1 | nt | 14% | ? | 22µM* | nt
O=C(Nc1ccc(Cl)cc1)/C(=C/c1cccc(O)c1)c1nc2ccccc2s1 | 20µM* | 20µM* | ? | ? | 11µM*
Cc1ccc(C)c(N2CCN(C(=O)CSCc3ccccc3Cl)CC2)c1 | nt | ? | -11% | -5% | nt
COc1cc(Cl)c(S(=O)(=O)NCCc2c(C)[nH]c3c(C)cccc23)cc1Cl | nt | ? | 16µM*[quencher] | 22% | nt
Fc1ccc(Nc2ncnc3ccc(-c4ccoc4)cc23)cc1 | -11% | nt | nt | nt | ?
COc1ccc(CCN(C)C2CC(=O)N(c3ccccc3)C2=O)cc1OC (configuration not stated) | 16µM* | -17% | -14% | 1% | ?
C=CCN(c1ccccc1)S(=O)(=O)c1cccc(C(=O)Nc2nc3ccccc3[nH]2)c1 | 4.5µM* | 10% | -19% | -11% | 2.8µM*
CCCC/C=C/[C@@H](c1ccccc1)C1COC(=O)CC1O (some centres not stated) | -19% | nt | nt | nt | -6%
CC(Nc1ccc(Cl)cc1)c1cc(Cl)ccc1O (configuration not stated) | 13µM* | -7% | ? | -11% | ?
COc1ccc(Oc2ncc3nc(-c4ccc(OC)cc4)c(=O)n(CCC#N)c3n2)cc1 | -11% | nt | nt | nt | 0%
Cc1cc(C(=O)N/N=C/c2ccc(O)c([N+](=O)[O-])c2)n[nH]1 | -7% | ? | -7% | -5% | 11%
COc1cc([N+](=O)[O-])cc(/C=N/NC(=O)c2ccc(NC(=O)c3ccc(C)cc3)cc2)c1O | -8%[10 µM] | 2µM* | ? | 15% | ?
COc1ccc(/C=C/C(=O)Nc2nc(-c3cccs3)ns2)cc1 | nt | -3% | -6% | -7% | nt
COC(=O)CSc1ncnc2c1cnn2Cc1ccccc1 | -28% | -6% | -8% | -8% | 10µM*
CCCCNCC | -1% | nt | nt | nt | 13%
O=C(Nc1ccc(-n2cnnn2)cc1)c1cn2ccccc2n1 | -9% | ? | 1% | 3% | 4%
CC(C)(C)c1ccc(NC(=O)CSc2nnc3scc(-c4ccccc4)n23)cc1 | nt | -13% | -24% | -14% | nt
O=C(Nc1cccc(Oc2ccc(C(=O)O)c(C(=O)O)c2)c1)c1ccc(-c2ccccc2)cc1 | ? | nt | -10% | 1% | ?
CCOc1ccccc1CNC(=O)CCC(=O)N1Cc2ccccc2Oc2ncccc21 | 8% | nt | nt | nt | 14%
Cn1cccc1C(=O)N1CCC2(CCCN(c3ccncc3)C2)CC1 | 9% | nt | nt | nt | 10%

Source: PubChem BioAssay (National Center for Advancing Translational Sciences (NCATS))
